# From PubChem BioAssay AID1362 (SRMLSC, 2008)
# Out of some 190,000 compounds screened, about 4,000 (2.1%) were called active. Rule as the data show it: active = inhibition above about 58%; inactive = the rest, inconclusive results apart; tested in S. cerevisiae. For the sample, actives were picked, then their nearest neighbours and some compounds at random.
# Experiment: growth inhibition of WT strain, primary screen, mitochondrial fusion inhibitor project, WT and mutant strains, chemical genetic (AID 1362)
# Conditions: mitochondrial fusion phenotypic screen, at 10 µM
# [1] = WT strain, growth inhibition, stronger effect = higher value
SMILES,inhibition [1],inhibition (mutant strain inhibition) [%]
O=C(CCN1C(=O)c2ccccc2C1=O)Nc1ccncc1,2.36% (inactive),-2.76
Cc1nc(N2CCN(c3ccccn3)CC2)c2c(C)c(C(=O)Nc3ccc(F)cc3)sc2n1,38.7% (inactive),11.3
CC(C)Cn1c(CN(Cc2ccccc2)Cc2ccccc2)nc2c1c(=O)n(C)c(=O)n2C,85.5% (active),23.3
Cc1cc(Nc2ccccc2)n(C(=O)c2ccc(N)cc2)n1,-10.2% (inactive),32.9
Cc1ccc(NC(=O)OCc2cncs2)cc1,-3.01% (inactive),3.18
Cc1ccc(-n2c(SCC(=O)Nc3ncc(Cl)cc3Cl)nc3ccccc32)cc1,74.2% (active),43.6
CCOc1ccccc1Oc1cn[nH]c1-c1ccc(OC)cc1O,61.8% (active),25.6
O=C(N/N=C/c1ccc([N+](=O)[O-])cc1)C(=O)N1CCCC1,11.1% (inactive),10.6
Cc1nnsc1C(=O)N/N=C/c1cccc(C(F)(F)F)c1,36.2% (inactive),7.39
COc1cccc(C(=O)Oc2cc(C)[nH]c(=O)c2[N+](=O)[O-])c1,15.8% (inactive),-9.84
CCCS(=O)(=O)N1CCC(CCOc2ccccc2)(C(=O)OCC)CC1,5.25% (inactive),-7.89
COc1ccccc1N1N=C(c2cccs2)CC1c1ccccc1 (configuration not stated),52.7% (inactive),33.7
CCC(=O)Nc1nc2ccccc2n1Cc1ccccc1C,32.7% (inactive),38.1
O=c1c2ccccc2nc2n1C1(CCCCC1)Cc1ccccc1-2,61.2% (active),9.31
O=C(C(=O)N1CCc2ccccc2C1)c1c[nH]c2ccccc12,12.7% (inactive),-9.54
CCC(=O)NC(=S)Nc1ccc(NC(=O)c2ccco2)c(Cl)c1,8.3% (inactive),-0.75
Cc1cc(-c2csc(N)n2)c(C)n1Cc1ccccc1,12% (inactive),5.79
Cc1ccc(C)c(NC(=S)NNC(=S)Nc2ccc(C(C)C)cc2)c1,71.3% (active),24.5
O=C(Cn1c(N2CCN(C/C=C/c3ccccc3)CC2)nc2ccccc21)c1ccccc1,45.1% (inactive),41.5
CC1=CC2=NC(=O)CC(C)(C(=O)N(CC(=O)NC(C)(C)C)Cc3ccccc3)N2C=C1 (configuration not stated),-18.1% (inactive),-9.57
O=C(N/N=C/C=C/c1ccco1)c1cccs1,-12.2% (inactive),-0.62
